Assay results published in PubChem BioAssay (NCI).
About 79,000 compounds went through this panel and 15% of them were active in at least one assay; those are over-represented in the sample as a whole. Values without a mark were called inactive. Active and inactive are the calls of the source. Cut-off read from the data, not from the text of the source: active = growth inhibition above about 70%; inactive = the rest.

What was measured:
[1] = NCI Yeast Anticancer Drug Screen. Data for the rad50 strain (AID 155);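 note: 0% = growth of vehicle-only cultures of the same strain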; details: S. cerevisiae rad50 strain growth inhibition, hits give high values
Summary of the method: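 Relative growth inhibition (compound vs vehicle) was measured in yeast with a defined repair-gene alteration.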

[2] = NCI Yeast Anticancer Drug Screen. Data for the mec2-1 strain (AID 157); details: S. cerevisiae mec2-1 strain, hits give high values
Summary of the method: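 Vehicle-treated cultures served as reference for growth inhibition of compound-exposed mec2-1 yeast.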

[3] = NCI Yeast Anticancer Drug Screen. Data for the sgs1 mgt1 strain (AID 161);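 note: 0% = growth of cultures given vehicle only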; details: S. cerevisiae sgs1 mgt1 strain, hits give high values
Summary of the method: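 Inhibition of yeast growth, normalised to vehicle-treated controls, is reported for a strain bearing genetic alterations in DNA damage repair.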

[4] = NCI Yeast Anticancer Drug Screen. Data for the cln2 rad14 strain (AID 165);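 note: 0% = growth equal to vehicle treated cultures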; details: S. cerevisiae cln2 rad14 strain, hits give high values
Summary of the method: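 Each compound was tested on cln2 rad14 yeast. Inhibition of growth was calculated against vehicle-exposed controls.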

[5] = NCI Yeast Anticancer Drug Screen. Data for the bub3 strain (AID 167); details: S. cerevisiae bub3 mutant strain, hits give high values
Summary of the method: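 Screening used yeast with an engineered genetic alteration affecting cell cycle control. Compound-exposed cultures were compared with vehicle cultures, and reduced growth was taken as inhibition.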

[6] = NCI Yeast Anticancer Drug Screen. Data for the mlh1 rad18 strain (AID 175); details: S. cerevisiae mlh1 rad18 strain growth inhibition, hits give high values
Summary of the method: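 Vehicle-treated cultures served as the reference for growth inhibition in a yeast strain carrying DNA damage repair alterations exposed to each compound.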

[7] = at 5.0 µM (retest, dose inferred, filed as 0.5)
[8] = at 50.0 µM (retest, dose inferred, filed as 5.0)

| Structure (SMILES) | growth inhibition [1, 7] | growth inhibition [1, 8] | growth inhibition ([1]; at 50.0 µM) | growth inhibition [2, 7] | growth inhibition [2, 8] | growth inhibition ([2]; at 50.0 µM) | growth inhibition [3, 7] | growth inhibition [3, 8] | growth inhibition ([3]; at 50.0 µM) | growth inhibition [4, 7] | growth inhibition [4, 8] | growth inhibition ([4]; at 50.0 µM) | growth inhibition [5, 7] | growth inhibition [5, 8] | growth inhibition ([5]; at 50.0 µM) | growth inhibition [6, 7] | growth inhibition [6, 8] | growth inhibition ([6]; at 50.0 µM) |
| --- | --- | --- | --- | --- | --- | --- | --- | --- | --- | --- | --- | --- | --- | --- | --- | --- | --- | --- |
| CN(NC(=O)CC(=O)NN(C)C(=S)c1ccccc1)C(=S)c1ccccc1 | 76% (active) | 84% (active) | 68.5% | 81% (active) | 87% (active) | 80% (active) | 96% (active) | 87% (active) | 91.7% (active) | 60% | 69% | 73.8% (active) | 54% | 73% (active) | 76% (active) | 78% (active) | 76% (active) | 84.2% (active) |
| C(=[CH]/[Sn]([c]1ccccc1)([c]1ccccc1)[c]1ccccc1)/c1ccccc1 | 96% (active) | 88% (active) | 94.8% (active) | 95% (active) | 94% (active) | 98.4% (active) | 98% (active) | 92% (active) | 96.2% (active) | 92% (active) | 86% (active) | 95% (active) | 97% (active) | 85% (active) | 99.2% (active) | 97% (active) | 84% (active) | 94.1% (active) |
| CSC(=S)n1nc(-c2cccs2)c(N=Nc2ccc(Cl)cc2)c1C(F)(F)F | 29% | 63% | 83.8% (active) | 1% | 86% (active) | 93.4% (active) | 20% | 75% (active) | 46.5% | 14% | 49% | 65.4% | 14% | 87% (active) | 75.3% (active) | 19% | 56% | 96.1% (active) |
| COc1ccc2c(c1OC)OCC2C (stereo not given) | 3% | 68% | 86.5% (active) | 0% | 38% | 71% (active) | 1% | 56% | 37.6% | -4% | 57% | 57.4% | 2% | 71% (active) | 87.1% (active) | -4% | 67% | 43.2% |
| CCCOC1=C(Cl)C(=O)c2cccc([N+](=O)[O-])c2C1=O | 94% (active) | 98% (active) | 99.5% (active) | 97% (active) | 99% (active) | 99.5% (active) | 81% (active) | 99% (active) | 99.4% (active) | 20% | 99% (active) | 99% (active) | 97% (active) | 99% (active) | 99.5% (active) | 93% (active) | 98% (active) | 99.1% (active) |
| CCCCC(Oc1cc(C(C)(C)C)c(O)c(C(C)(C)C)c1)C(=O)O (stereo not given) | 21% | 68% | 99.1% (active) | 12% | 70% (active) | 99.4% (active) | 35% | 97% (active) | 99.5% (active) | 49% | 95% (active) | 99% (active) | 3% | 97% (active) | 99.2% (active) | 27% | 97% (active) | 98.9% (active) |
| C1=NC2c3ccccc3Cc3cccc1c32 (stereo not given) | -20% | 94% (active) | 95.4% (active) | -3% | 97% (active) | 95.8% (active) | 7% | 97% (active) | 95.3% (active) | -28% | 96% (active) | 93.6% (active) | 2% | 97% (active) | 93.3% (active) | -13% | 97% (active) | 94.3% (active) |
| OC(CN1CCCCC1)c1ccc2c(ccc3ccccc32)c1 (stereo not given) | 21% | 54% | 83% (active) | 6% | 46% | 50% | 35% | 75% (active) | 88.2% (active) | 19% | 50% | 75% (active) | 25% | 69% | 91.8% (active) | 22% | 61% | 87.5% (active) |
| CSC(=Nc1ccccc1)NC(=O)Nc1ccc(Cl)cc1 | -8% | -11% | -1.45% | 5% | -15% | 5% | -34% | -17% | -2.1% | -18% | -17% | -31.2% | -22% | -4% | 2.55% | -7% | -5% | 3.15% |
| COC([C@@H](OC(=O)c1ccccc1)[C@H](OC(=O)c1ccccc1)C(O)COC(=O)c1ccccc1)n1cc(C)c(=O)[nH]c1=O (stereo not given in full) | -8% | 26% | 17.1% | -8% | 18% | 49.5% | 4% | 33% | 65.5% | 8% | 57% | 53.5% | -19% | 28% | 71.8% (active) | -3% | 69% | 67.3% |
